Measured values published in PubChem BioAssay AID652010 (The Scripps Research Institute Molecular Screening Center, 2013).
Screen size: about 370,000 compounds; about 4,100 (1.1%) were called active. What follows is part of a selection rich in actives, with near analogues and random picks from the rest. Unmarked numbers belong to inactive results.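 Rule for the calls: active = inhibition above the mean over all tested compounds plus 3 SD (cut at about 3.6% in these data); inactive = the rest.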

experiment: relief of DAX-1 repression of SF-1 activity – cell-based, luminescence, SF-1 (NR5A1), full-length DAX-1, primary screen (AID 652010); conditions: HEK293T StAR-luciferase reporter, SF-1/DAX-1 repression relief; at 6.8 µM; hits give high values;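 note: 0% = DAX-1 cells with DMSO and 100% = cells lacking DAX-1 with DMSO; higher inhibition means more luminescence from relief of DAX-1 repression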

Row | SMILES | inhibition
1 | Cc1ccnc(NC(=O)CCNS(=O)(=O)c2ccc(C)c(C)c2)c1 | 16.4% (active)
2 | CC(=O)c1ccc(NC(=O)CCc2nnc3ccc(NCc4ccco4)nn23)cc1 | 4.34% (active)
3 | COC(C(=O)Nc1ccc(S(=O)(=O)Nc2ccc(C)c(C)c2)cc1)c1ccccc1 (stereo not drawn) | -1.03%
4 | O=C(NCCOc1ccccc1)c1ccccc1F | 6.99% (active)
5 | CC[C@]12c3[nH]c4cc(CCC(=O)N(C)C)ccc4c3CCN1C(=O)[C@@H](CC(=O)NCCCN(C)C)C[C@@H]2C(=O)N1CCN(C(=O)c2ccco2)CC1 | 3.91% (active)
6 | CN(C)S(=O)(=O)c1cc(C(=O)Nc2ccn(C)n2)c(Cl)cc1Cl | -0.84%
7 | O=S(=O)(Nc1ccc2nc(-c3ccco3)[nH]c2c1)c1ccccc1 | -0.15%
8 | Cc1nc(N2CCCCC2)sc1C=O | 0.27%
9 | CC(C)(C)C(c1nc2ccccc2[nH]1)n1c(Cc2csc3ccccc23)nc2ccccc21 (stereo not drawn) | 0.83%
10 | COc1ccc(S(=O)(=O)N(C)CC(=O)Nc2ccc3c(c2)OCCO3)cc1OC | 0.16%
11 | CCOC(=O)[C@]12CCCC3=C1N(CCC3)C(=O)[C@@H](CC(=O)NCc1cccs1)C2 | 0.02%
12 | O=C(C1CCC(=O)N(C2CC2)C1)N1CCN(c2ccc(Cl)cc2)CC1 (stereo not drawn) | -0.61%
13 | FC(F)(F)c1cccc(Cn2ccc3ccc(-c4ccc5ccn(Cc6ccccc6)c5c4)cc32)c1 | -1.01%
14 | CCOc1cc(C(=O)Nc2ccc(S(=O)(=O)Nc3cnc4ccccc4n3)cc2)cc(OCC)c1OCC | -0.22%
15 | O=[N+]([O-])c1ccc(N/N=C2/CCCCC2c2ccccn2)c([N+](=O)[O-])c1 (stereo not drawn) | -0.26%
16 | Nc1c(C(=O)Nc2ccc3c(c2)OCCO3)nnn1Cc1ccccc1 | 11.8% (active)
17 | O=C(Nc1cc(F)ccc1F)c1ccc2c(=O)n3c(nc2c1)CCC3 | 3.87% (active)
18 | COc1ccc(C2=Nc3cc(C)ccc3OC2)cc1 | 4.81% (active)
19 | O=S(=O)(c1ccccc1)N1CCC(c2nc3ccccc3o2)CC1 | -0.48%
20 | COC(=O)C[C@H]1CC[C@H]2[C@H](COc3ccc(NC(=O)C4CC4)cc3C(=O)N2C)O1 | 1.68%
21 | COc1ccc(CN2C(=O)N3Cc4cc(OC)ccc4C3CS2(=O)=O)cc1 (stereo not drawn) | -0.73%
22 | COc1ccc(/C(N)=N/OC(=O)Oc2ccccc2)cc1 | -0.74%

Row | SMILES | inhibition
23 | O=C(CSc1cccc[n+]1[O-])NCCCc1ccccc1 | -0.54%
24 | CSc1nc2nc3c(c(=O)n2[nH]1)CCC3 | -0.21%
25 | O=C(Nc1cccc(F)c1)c1coc(=O)c(Br)c1 | 0.24%
26 | c1csc(-c2nnc(SCc3nc4ccccc4[nH]3)o2)c1 | -0.62%
27 | COc1ccc(-c2ccc(CN3C(CC(C)C)C(=O)N(Cc4cn(CC5CCCCC5)nn4)CCS3(=O)=O)cc2)cc1 (stereo not drawn) | 2.67%
28 | CCCOc1ccc(Oc2c(Cl)cnn(Cc3cccc4ccccc34)c2=O)cc1 | 0.1%
29 | CC(=O)C1(C(=O)Nc2nccs2)CC(c2ccccc2C(F)(F)F)=NO1 (stereo not drawn) | -0.45%
30 | CC1(C(=O)Nc2cccc3c2CCCC3)CCN1C(=O)C1(c2ccccc2)CC1 (stereo not drawn) | -0.73%
31 | C[C@H](C(=O)N(C)c1ccccc1)[C@@H](O)c1ccc(Cl)cc1 | -0.7%
32 | Cc1ccc(C(=O)Nc2ccc(C)c(S(=O)(=O)N(C)C)c2)s1 | 4.23% (active)
33 | CC(OC(=O)CNC(=O)c1ccco1)C(=O)Nc1ccc(Cl)cn1 (stereo not drawn) | -0.16%
34 | Cc1cc(C(=O)NCCc2ccc(Cl)cc2)c(C)o1 | 5.45% (active)
35 | COc1ccc(CCNC(=O)COC(=O)Cc2ccccc2F)cc1 | 5.57% (active)
36 | O=C(Nc1nc2ccc(Cl)cc2s1)c1cc(-c2ccc(Cl)cc2)nc2ccccc12 | 0.51%
37 | COc1ccc(/C=C2\CC3(OC(C)=O)CCCN2C3)cc1 (stereo not drawn) | 1.13%
38 | COC(=O)Nc1nc2ccc(Sc3ccccc3)cc2[nH]1 | 0.19%
39 | Cc1ccc2nc(C)c3c(c2c1)N(c1ccccc1)CC3 | -0.54%
40 | CCOC(=O)[C@]12CCCCC/C=C\1N(Cc1ccc(OC)cc1)C(=O)[C@H]2CC(=O)NCCCN1CCCC1=O | 0.28%
41 | CCCc1cc(=O)[nH]c2nnc(SCC(=O)Nc3nnc(SCC)s3)n12 | 2.35%
42 | O=C(COC(=O)c1cc(=O)[nH]c2ccccc12)NCc1cccc(Cl)c1 | -1.15%
43 | COc1cccc(CNC(=O)C2CCCN(c3nc4ccccc4o3)C2)c1OC (stereo not drawn) | -1.08%
44 | O=C(Nc1ccc(NC(=O)c2cccs2)cn1)c1ccco1 | 5.96% (active)

Row | SMILES | inhibition
45 | Cc1cc(NC(=O)Nc2ccccc2[N+](=O)[O-])no1 | -0.12%
46 | Cc1c(C=O)c2ccccc2n1CC(=O)O | 3.62% (active)
47 | O=C1Nc2ccccc2OC1CC(=O)N1CCCCCCC1 (stereo not drawn) | -0.39%
48 | O=C(O)c1ccccc1-c1ccccc1C(=O)Nc1ccccc1Br | 2.05%
49 | COc1ccc(CSc2nnc(-c3cccc(C)c3)n2C)cc1 | -0.99%
50 | O=C(NC1CCCCN(Cc2ccc(Cl)cc2)C1=O)c1ccc(Br)cc1 (stereo not drawn) | -1.64%
51 | COc1ccccc1Cc1c(-c2ccc(Cl)cc2)nc2ccc(Cl)cn12 | 2.6%
52 | O=C1C(C=NCC2CCCO2)=C(O)c2ccccc21 (stereo not drawn) | 4.59% (active)
53 | Cn1c(SCC(=O)c2ccccc2)ncc(C(=O)Nc2ccc(F)cc2)c1=O | 0.92%
54 | O=C(CCCCCn1c(=O)[nH]c2ccccc2c1=O)NCCc1c[nH]c2ccccc12 | -0.81%
55 | COc1ccc(NC(=O)CN2C(=O)CSc3ccc(S(=O)(=O)N4CCC(C)CC4)cc32)cc1 | -0.14%
56 | CCCC(=O)C1=C(N(C)c2ccccc2)CC(C)(C)C(C(=O)OC)C1=O (stereo not drawn) | 0.24%
57 | Cc1ccc(-c2nc3ccc(Cl)cn3c2Cc2ccccc2)cc1 | 4.09% (active)
58 | Cc1cc(=O)[nH]c(SCC(=O)Nc2ccc(F)cc2F)n1 | 0.67%
59 | COc1ccc(/C=C/C(=O)Nc2ccc(C34CC5CC(CC(O)(C5)C3)C4)cc2)cc1OC | 8.95% (active)
60 | COC(=O)c1ccc(CSc2nnc(NC(C)C)s2)cc1 | -0.08%
61 | COC(=O)C1CN(CCc2ccccc2)CCS(=O)(=O)N1Cc1ccc(F)cc1 (stereo not drawn) | -0.43%
62 | O=C(NCc1cccs1)C1CCCN(S(=O)(=O)c2ccc([N+](=O)[O-])cc2)C1 (stereo not drawn) | -0.52%
63 | CN1C(=O)c2cc(NS(C)(=O)=O)ccc2OC[C@@H]2O[C@@H](CC(=O)NCc3ccc(-c4ccccc4)cc3)CC[C@H]21 | -0.35%
64 | O=C(C1CCN(S(=O)(=O)c2ccccc2)CC1)N1CCN(C2CCCCC2)CC1 | 0.23%
65 | O=C(CSc1nc2ccccc2n1Cc1ccccc1)NNC(=S)Nc1ccccc1 | -1.17%
66 | O=C(Nc1ccc2oc(-c3ccccc3F)nc2c1)c1ccco1 | 4.4% (active)

Row | SMILES | inhibition
67 | CCOC(=O)N1CCN(C(=O)C[C@H]2C[C@@]3(C(=O)OC)C(=C[C@H](C(C)(C)C)O[C@@H]3C)N(Cc3ccc(Cl)cc3Cl)C2=O)CC1 | -1.88%
68 | O=C(Nc1ccc(-c2nnc(-c3ccccc3)o2)cc1)C1CCCO1 (stereo not drawn) | 3.77% (active)
69 | O=C(CCc1ccccc1)Nc1ccc(NC(=O)C2CC2)nc1 | -0.05%
70 | O=C(NCCc1ccccn1)c1nc(Cn2cc([N+](=O)[O-])cn2)no1 | 0.2%
71 | Cc1ccc(C(=O)N(Cc2ccccn2)CC2CCCO2)cc1 (stereo not drawn) | 0.03%
72 | O=C(CCCN1C(=O)C2C3C=CC(C3)C2C1=O)N1CCN(c2ccccc2)CC1 (stereo not drawn) | -0.34%
73 | Cc1ccccc1OCCC(=O)OCC(=O)NCCc1ccc(S(N)(=O)=O)cc1 | 2.36%
74 | COC(=O)[C@@]12CCCCC=C1N(CCc1ccc(Cl)cc1)C(=O)[C@H]2CC(=O)NCc1ccc(OC)c(OC)c1 | -1.83%
75 | CC1CCN(CCCNC(=O)CN2C(=O)CSc3ccc(S(=O)(=O)N4CCCCC4)cc32)CC1 | 4.58% (active)
76 | O=C(NCC1COc2ccccc2O1)c1ccc(NC(=O)c2cc(F)ccc2F)cc1 (stereo not drawn) | -1.54%
77 | O=C1CSC2=NCN(c3ccccc3)CN12 | -0.05%
78 | Cc1ccc(CN2CCCCC(NC(=O)C3CCCCC3)C2=O)cc1 (stereo not drawn) | -1.69%
79 | CCOC(=O)Cn1c2c(n(-c3ccc(F)cc3)c1=O)C=C(c1ccccc1)[C@@H](C)C(C(=O)N(C)C1CCCCC1)=C2 | -1.69%
80 | COc1ccc(C(=O)OCCN(C)C2CN(Cc3cn(Cc4cccc(C)c4)nn3)S(=O)(=O)C2)cc1OC (stereo not drawn) | -0.33%
81 | CNC(=S)N1N=C(c2ccccc2)CC1c1ccc(Br)cc1 (stereo not drawn) | -0.46%
82 | CCOC(=O)N1CCN(C(=O)C2CCN(S(C)(=O)=O)CC2)CC1 | 0.3%
83 | Cc1ccc(-n2c(SCC(=O)Nc3ccc(S(=O)(=O)Nc4nccs4)cc3)nnc2-c2ccccn2)cc1 | 0.28%
84 | Cc1cc(Br)cn2c(Cc3ccccc3C(F)(F)F)c(-c3ccc(Cl)cc3)nc12 | -1.19%
85 | CCOc1ccc(S(=O)(=O)Nc2cccc(C(=O)NCC3(N4CCCCC4)CCCCC3)c2)cc1 | 6.71% (active)
86 | Cc1ccccc1CN1CCCCC(NC(=O)Nc2ccccc2F)C1=O (stereo not drawn) | -2.67%
87 | O=C(NCCc1ccccc1)c1ccc(NC2=NC3CS(=O)(=O)CC3S2)cc1 (stereo not drawn) | -0.02%
88 | COc1ccc(C2CC(=O)C=C(NCC3CCCO3)C2)cc1 (stereo not drawn) | -0.07%
